Consider 40 molecules from PubChem BioAssay.

Active and inactive are the calls of the source. No stated cut-off is given here; in the data, active means inhibition above about 25%; inactive means the rest.

As a reminder, the inhibition is the change of the read-out against control, counted positive when it falls.

The assay can be described thus: repression of VP16-driven luciferase reporter – cell-based, luminescence, high throughput, counter-screen for SRC1 inhibitor project (AID 588824). The following applies: cell-based VP16 transactivation luciferase luminescence; at 3.6 µM; hits give high values. (A reporter such as luciferase makes a cellular process visible.)
As for `Cn1c(=O)c2[nH]c(COc3ccc(C(C)(C)C)cc3)nc2n(C)c1=O`, the inhibition was 18.8% (inactive).
The value for `CCN(CC(=O)Nc1ccccc1C(F)(F)F)C(=O)c1ccc2[nH]c3c(c2c1)CC(C)CC3` (stereo not given) was -8.04% (inactive); that for `COc1cc(C(c2sc3nc(C)nn3c2O)N2CCc3ccccc3C2)cc(OC)c1OC` (stereo not given) was -0.57% (inactive); that for `CCc1ccc(NC(=O)c2ccc(F)c(S(=O)(=O)N(CC)c3ccccc3)c2)cc1` was 13.5% (inactive).
The result for `COc1ccccc1-n1nnnc1SC(C)C(=O)NC1CCCC1` (stereo not given) reads -10.9% (inactive); that for `CNc1snc(C)c1C(=O)OCC(=O)Nc1ccc(C)cc1F`, -1.51% (inactive).
The result for `COc1ccccc1C(c1nnnn1Cc1ccco1)N1CCN(c2cccc(C)c2C)CC1` (stereo not given) reads 5.76% (inactive); that for `O=C(CSc1nc2ccccc2[nH]1)Nc1cccc(S(=O)(=O)N2CCOCC2)c1`, -4.53% (inactive); that for `Cc1csc(NC(=O)c2cc(-c3ccccc3)nc3ccccc23)n1`, 1.79% (inactive).
Turning to `CCc1nc(Nc2ccncc2)c2oc3ccccc3c2n1`, the inhibition was 12% (inactive).
Turning to `Cc1nn(-c2ccccc2)c(N2CCCC2)c1/C=N/NC(=S)Nc1ccc(F)cc1`, the inhibition was 0.35% (inactive).
On to `COc1ccc(C(=O)Oc2ccc(/C=N/NC(=O)c3ccccc3OC)cc2[N+](=O)[O-])cc1`, for which the inhibition was -0.66% (inactive).
In the case of `COc1ccc(CCNc2ncnc3c2[nH]c2cc(OC)c(OC)cc23)cc1OC`, the inhibition was -14.5% (inactive).
On to `NC(=O)c1nsc(C(=O)N(c2ccccc2F)C(C(=O)NCc2ccccc2)c2ccc(O)cc2)c1N` (stereo not given), for which the inhibition is 2.13% (inactive).
The result for `CN(C)c1ccncc1C(=O)Nc1ccc(F)cc1F` reads -9.03% (inactive).
The result for `c1ccc2c(c1)CCN(c1nc3cc4c(cc3s1)OCCO4)C2` reads 2.93% (inactive); that for `O=C(c1ccccc1)C1CCN(C(=O)c2ccc(Cl)cc2)CC1`, 5.47% (inactive); that for `COc1ccc2cc3c(N)nn(C(=O)c4cccc([N+](=O)[O-])c4)c3nc2c1`, 36.1% (active).
The value for `CC(NC(=O)COC(=O)c1cccs1)c1ccccc1` (stereo not given) was 13.6% (inactive); that for `COC(=O)c1cccc(NC(=O)c2ccc[n+]([O-])c2)c1` was 4.7% (inactive).
`O=C(CS(=O)c1ccc(F)cc1)N1CCOCC1` (stereo not given): the inhibition is -3.56% (inactive).
For the molecule `N#Cc1ccc(Oc2ccc(C(F)(F)F)cc2NC(=O)c2ccc(F)cc2)cc1`, the inhibition was 1.11% (inactive).
The result for `CN(C(=O)COC(=O)c1ccc2[nH]c3c(c2c1)CCCC3)C1CCS(=O)(=O)C1` (stereo not given) reads -0.75% (inactive); that for `Cc1ccc2nc(NC(=O)CCCC(=O)O)sc2c1`, 37.5% (active).
The result for `Cc1ccc(S(=O)(=O)N2CCN(c3ncnc4sccc34)CC2)cc1C` reads 21.7% (inactive).
The result for `CC1(c2ccccc2)NC(=O)N(CC(=O)Nc2cc3c(cc2Br)OCCO3)C1=O` (stereo not given) reads -6.44% (inactive); that for `CCN1C(=O)c2cccc3c(S(=O)(=O)Nc4ccc(O)c(C(=O)O)c4)ccc1c23`, -15.2% (inactive); that for `CCN(CC)CCNc1nc2cc(OC)c(OC)cc2c2nc(-c3ccccc3)nn12`, 33.3% (active).
Take `Cc1ccc(S(=O)(=O)NNC2=NS(=O)(=O)c3ccccc32)c(C)c1`: the inhibition was -7.56% (inactive).
On to `COc1ccccc1-c1cccc(-c2nc(C(=O)N3CCCCC3)cc3c2[C@H](CCO)N(S(=O)C(C)(C)C)C3)c1` (stereo not given in full), for which the inhibition is -21.5% (inactive).
The result for `Cc1ccc(S(=O)(=O)c2nc(-c3ccccc3Cl)oc2NCCCN2CCOCC2)cc1` reads -5.68% (inactive); that for `COc1ccc(-c2nc(-c3ccc(NC(=O)c4ccncc4)cc3)no2)cc1OC`, 41.4% (active); that for `COc1cc(C)c(/C=C(\C#N)C(=O)Nc2ccc(C)cc2)cc1C(C)C`, 0.73% (inactive).
Regarding `Cc1nn(CC(=O)N2CCN(c3cccc(C(F)(F)F)c3)CC2)c(=O)c2cccn12`, the inhibition was 8.52% (inactive).
The result for `COc1cc2c(cc1NC(=O)/C=C/c1cc(OC)c(OC)c(OC)c1)oc1ccccc12` reads -2.37% (inactive).
For `COc1cc(C(=O)OCC(=O)NC(N)=O)cc(CN2C(=O)c3ccccc3C2=O)c1OC`, the inhibition was -8.55% (inactive).
The result for `NS(=O)(=O)c1ccc(N=Nc2c(O)ccc3ccccc23)cc1` reads 4.7% (inactive); that for `Cc1nnc(N2CCN(Cc3ccccc3)CC2)[nH]c1=O`, -7.63% (inactive); that for `Cc1cc(C(=O)OCC(=O)N2CC(C)OC(C)C2)c(C)n1-c1ccccc1` (stereo not given), -1.93% (inactive).
The value for `COc1cccc(C(c2c(NC(=O)c3ccco3)sc(C)c2C)N2CCOCC2)c1` (stereo not given) was -1.54% (inactive).
